In PubChem BioAssay (Tox21):
“And” between values parts separate entries of the source, which are not always exact repeats. Equal values may be shown once. Results filed as inconclusive are left out. Entries that show only a call come without a potency. More than one record can exist for a structure, and the calls need not agree. The source made the active and inactive calls. Unless noted, the call rests on the fitted dose curve; in most records, active means well fitted cell-killing curve with a large enough effect in the repeat runs (not every such curve was filed as active); inconclusive means weak or mixed curves, or effect the other way; inactive means no such curve, though single readings can be large or run the other way.

Target: Nuclear receptor subfamily 1 group I member 3 (Homo sapiens) (UniProt Q14994)
Sequence (Q14994 whole entry, looked up): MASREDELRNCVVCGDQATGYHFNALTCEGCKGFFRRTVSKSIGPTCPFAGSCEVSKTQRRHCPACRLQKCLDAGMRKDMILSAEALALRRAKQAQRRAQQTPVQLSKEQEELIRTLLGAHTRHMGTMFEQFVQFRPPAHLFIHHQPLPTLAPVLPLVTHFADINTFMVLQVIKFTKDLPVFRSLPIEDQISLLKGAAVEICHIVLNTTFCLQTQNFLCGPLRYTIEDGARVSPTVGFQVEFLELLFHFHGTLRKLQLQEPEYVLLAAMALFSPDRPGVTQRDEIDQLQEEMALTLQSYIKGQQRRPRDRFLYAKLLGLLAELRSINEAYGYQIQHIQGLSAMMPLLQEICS
Assay: qHTS assay to identify small molecule agonists of the constitutive androstane receptor (CAR) signaling pathway (AID 1224839; active means well fitted activation curve with a large enough effect in the repeat runs;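 further: HepG2 cells stably carrying human CAR and a CYP2B6 luciferase reporter; nearly all actives have a fitted effect of over 15% in size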)
Settings: HepG2 hCAR CYP2B6-luciferase, agonist mode, 24 h; series mostly up to 92.4 µM
Outline: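 Cells were plated and incubated 4 hrs, then dosed with compounds at 15 concentrations. PK11195 was added to 0.75 uM final. After 24 hrs at 37 C, luciferase luminescence was measured.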

| SMILES | Potency |
| --- | --- |
| CC(C)(C)NCC(O)c1ccc(O)c(CO)c1 (stereo not drawn) | inactive |
| C[C@]12C[C@H](O)[C@H]3[C@@H](CCC4=CC(=O)CC[C@@]43C)[C@@H]1CC[C@@H]2C(=O)CO | inactive |
| C=C(C)C(N)=O | inactive |
| Cc1cccc(C)c1O | inactive |
| C=CCOC(=O)CC(C)C | inactive |
| O=C(O)CN(CC(=O)O)CC(=O)O | inactive |
| CC(C)CC(C)CC(O)CC(C)C (stereo not drawn) | inactive |
| CCCCNC(=O)NS(=O)(=O)c1ccc(N)cc1 | inactive |
| CCCCCCCCOc1ccc(C(=O)c2ccccc2)c(O)c1 | inactive |
| C[C@]12CC[C@@H]3c4ccc(O)cc4C[C@@H](CCCCCCCCCS(=O)CCCC(F)(F)C(F)(F)F)[C@H]3[C@@H]1CC[C@@H]2O (stereo partly drawn) | inactive |
| O=c1cc[nH]c(=O)[nH]1 | inactive |
| N[C@@H](Cc1c[nH]c2ccc(O)cc12)C(=O)O | inactive |
| CCCCCCCC(=O)OCC(O)CO (stereo not drawn) | inactive |
| OCCCc1ccccc1 | inactive |
| CN/C(=C\[N+](=O)[O-])NCCSCc1ccc(CN(C)C)o1 | inactive |
| CC1(C)O[C@@H]2[C@@H](CO[C@@]3(COS(N)(=O)=O)OC(C)(C)O[C@@H]23)O1 | inactive |
| NC(=O)OCC(COC(N)=O)c1ccccc1 | inactive |
| C=C(C)OC(C)=O | inactive |
| O=C1CCCCCN1 | inactive |
| NC(=O)N1c2ccccc2C=Cc2ccccc21 | inactive |
| Cc1cccc2ccccc12 | inactive |
| CC(C)Cc1ccc(C(C)C(=O)O)cc1 (stereo not drawn) | inactive |
| CN(C)C=O | inactive |
| CCN(CC)CCOC(=O)c1ccc(N)cc1 | inactive |

Test system: not listed separately
Assay: qHTS assay to identify small molecule antagonists of the estrogen related receptor signaling pathway with the pleiotropic PPARgamma coactivator (PGC) from Tox21 10K library - cell viability counter screen (AID 1224840); further: nearly all actives have a fitted effect of over 40% in size
Settings: PGC/ERR reporter cells viability, CellTiter-Fluor, 17.5 h; series mostly up to 92.4 µM
Outline: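 Compounds in DMSO, alongside positive and negative controls, were pinned onto PGC/ERR cells (2,000 per well). Exposure lasted 17.5 hours at 37 C, followed by a 30-minute CellTiter-Fluor incubation and fluorescence reading.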

| SMILES | Potency |
| --- | --- |
| CC(C)(C)NCC(O)c1ccc(O)c(CO)c1 (stereo not drawn) | inactive |
| C[C@]12C[C@H](O)[C@H]3[C@@H](CCC4=CC(=O)CC[C@@]43C)[C@@H]1CC[C@@H]2C(=O)CO | inactive |
| NC(=O)NO | inactive |
| C=C(C)C(N)=O | inactive |
| Cc1cccc(C)c1O | inactive |
| C=CCOC(=O)CC(C)C | inactive |
| O=C(O)CN(CC(=O)O)CC(=O)O | inactive |
| CC(C)CC(C)CC(O)CC(C)C (stereo not drawn) | inactive |
| CCCCNC(=O)NS(=O)(=O)c1ccc(N)cc1 | inactive |
| CCCCCCCCOc1ccc(C(=O)c2ccccc2)c(O)c1 | inactive |
| N[C@@H](Cc1c[nH]c2ccccc12)C(=O)O | inactive |
| C[C@]12CC[C@@H]3c4ccc(O)cc4C[C@@H](CCCCCCCCCS(=O)CCCC(F)(F)C(F)(F)F)[C@H]3[C@@H]1CC[C@@H]2O (stereo partly drawn) | inactive |
| O=c1cc[nH]c(=O)[nH]1 | inactive |
| N[C@@H](Cc1c[nH]c2ccc(O)cc12)C(=O)O | inactive |
| CC(=O)c1ccc(S(=O)(=O)NC(=O)NC2CCCCC2)cc1 | inactive |
| CCCCCCCC(=O)OCC(O)CO (stereo not drawn) | inactive |
| OCCCc1ccccc1 | inactive |
| CN/C(=C\[N+](=O)[O-])NCCSCc1ccc(CN(C)C)o1 | inactive |
| CC1(C)O[C@@H]2[C@@H](CO[C@@]3(COS(N)(=O)=O)OC(C)(C)O[C@@H]23)O1 | inactive |
| NC(=O)OCC(COC(N)=O)c1ccccc1 | inactive |
| C=C(C)OC(C)=O | inactive |
| O=C1CCCCCN1 | inactive |
| NC(=O)N1c2ccccc2C=Cc2ccccc21 | inactive |
| Cn1cnc2c1c(=O)[nH]c(=O)n2C | inactive |
| Cc1cccc2ccccc12 | inactive |
| CC(C)Cc1ccc(C(C)C(=O)O)cc1 (stereo not drawn) | inactive |
| CN(C)C=O | inactive |
| CC(=O)Oc1ccccc1C(=O)O | inactive |
| CCN(CC)CCOC(=O)c1ccc(N)cc1 | inactive |
| Cc1cnc(NC(=O)C2=C(O)c3ccccc3S(=O)(=O)N2C)s1 | inactive |

Test system: not listed separately
Assay: qHTS assay to identify small molecule antagonists of the estrogen related receptor signaling pathway with the pleiotropic PPARgamma coactivator (PGC) from Tox21 10K library (AID 1224841; call rule not given here; further: actives are mostly falling curves and most rising ones were filed inactive; nearly all actives have a fitted effect of over 50% in size; further: potency means the concentration at half of the fitted maximal effect)
Settings: PGC/ERR reporter cell line, ONE-Glo luciferase, 18 h; series mostly up to 92.4 µM
Outline: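 Compound exposure ran 18 hours at 37 C in PGC/ERR cells (2,000/well) that had first rested 6 hours in a 37 C/5% CO2 incubator. Luciferase activity was then detected with One-Glo after a 30-minute room-temperature step.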

| SMILES | Potency |
| --- | --- |
| C=C(C)C(N)=O | inactive |
| Cc1cccc(C)c1O | inactive |
| C=CCOC(=O)CC(C)C | inactive |
| O=C(O)CN(CC(=O)O)CC(=O)O | inactive |
| CC(C)CC(C)CC(O)CC(C)C (stereo not drawn) | inactive |
| CCCCNC(=O)NS(=O)(=O)c1ccc(N)cc1 | inactive |
| CCCCCCCCOc1ccc(C(=O)c2ccccc2)c(O)c1 | inactive |
| C[C@]12CC[C@@H]3c4ccc(O)cc4C[C@@H](CCCCCCCCCS(=O)CCCC(F)(F)C(F)(F)F)[C@H]3[C@@H]1CC[C@@H]2O (stereo partly drawn) | 19.3 µM (active) and 6.39 µM (active) |
| O=c1cc[nH]c(=O)[nH]1 | inactive |
| CCCCCCCC(=O)OCC(O)CO (stereo not drawn) | inactive |
| OCCCc1ccccc1 | inactive |
| CC1(C)O[C@@H]2[C@@H](CO[C@@]3(COS(N)(=O)=O)OC(C)(C)O[C@@H]23)O1 | inactive |
| C=C(C)OC(C)=O | inactive |
| O=C1CCCCCN1 | inactive |
| Cc1cccc2ccccc12 | inactive |
| CC(C)Cc1ccc(C(C)C(=O)O)cc1 (stereo not drawn) | inactive |
| CN(C)C=O | inactive |
| CCN(CC)CCOC(=O)c1ccc(N)cc1 | inactive |

Target: Thyrotropin receptor (Homo sapiens) (UniProt P16473)
Sequence (P16473 whole entry, looked up): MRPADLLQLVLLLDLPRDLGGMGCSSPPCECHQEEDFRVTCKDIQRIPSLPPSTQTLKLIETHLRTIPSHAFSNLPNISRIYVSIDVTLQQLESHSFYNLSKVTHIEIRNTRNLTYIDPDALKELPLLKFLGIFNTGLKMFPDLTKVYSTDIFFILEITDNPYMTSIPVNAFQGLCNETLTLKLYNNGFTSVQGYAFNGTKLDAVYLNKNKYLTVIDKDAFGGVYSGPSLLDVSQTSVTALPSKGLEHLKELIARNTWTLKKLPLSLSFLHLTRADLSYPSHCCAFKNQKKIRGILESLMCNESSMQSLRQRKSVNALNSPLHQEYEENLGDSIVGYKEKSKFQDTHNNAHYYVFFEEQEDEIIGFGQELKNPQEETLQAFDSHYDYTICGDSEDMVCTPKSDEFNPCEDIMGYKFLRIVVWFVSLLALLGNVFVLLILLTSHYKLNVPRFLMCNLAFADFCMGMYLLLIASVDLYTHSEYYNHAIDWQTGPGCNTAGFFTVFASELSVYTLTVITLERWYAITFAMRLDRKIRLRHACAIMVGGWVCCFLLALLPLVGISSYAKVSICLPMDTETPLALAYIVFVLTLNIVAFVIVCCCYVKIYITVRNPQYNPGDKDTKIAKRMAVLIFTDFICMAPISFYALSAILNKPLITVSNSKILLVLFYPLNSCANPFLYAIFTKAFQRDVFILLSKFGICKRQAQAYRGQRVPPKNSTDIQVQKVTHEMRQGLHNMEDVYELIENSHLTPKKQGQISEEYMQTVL
Assay: qHTS assay to identify small molecule agonists of the thyroid stimulating hormone receptor (TSHR) signaling pathway (AID 1224843; calls by dose curve; further: nearly all actives have a fitted effect of over 45% in size; further: potency means the concentration at half of the fitted maximal effect)
Settings: TSHR-HEK293 cells, cAMP HTRF, agonist mode, 30 min; series mostly up to 92.4 µM
Outline: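 Screening of the Tox21 10K collection used HEK293 cells engineered with TSHR at 800 cells per well. After a 30-min room-temperature compound exposure, HTRF cAMP reagents were added and fluorescence recorded 1 h later.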

| SMILES | Potency |
| --- | --- |
| CC(C)(C)NCC(O)c1ccc(O)c(CO)c1 (stereo not drawn) | 60.7 nM (active) and 37.6 nM (active) |
| C[C@]12C[C@H](O)[C@H]3[C@@H](CCC4=CC(=O)CC[C@@]43C)[C@@H]1CC[C@@H]2C(=O)CO | 12.2 µM (active) and inactive |
| NC(=O)NO | inactive |
| C=C(C)C(N)=O | inactive |
| C=CCOC(=O)CC(C)C | inactive |
| O=C(O)CN(CC(=O)O)CC(=O)O | inactive |
| CCCCNC(=O)NS(=O)(=O)c1ccc(N)cc1 | inactive |
| CCCCCCCCOc1ccc(C(=O)c2ccccc2)c(O)c1 | inactive |
| N[C@@H](Cc1c[nH]c2ccccc12)C(=O)O | inactive |
| C[C@]12CC[C@@H]3c4ccc(O)cc4C[C@@H](CCCCCCCCCS(=O)CCCC(F)(F)C(F)(F)F)[C@H]3[C@@H]1CC[C@@H]2O (stereo partly drawn) | inactive |
| O=c1cc[nH]c(=O)[nH]1 | inactive |
| N[C@@H](Cc1c[nH]c2ccc(O)cc12)C(=O)O | inactive |
| CC(=O)c1ccc(S(=O)(=O)NC(=O)NC2CCCCC2)cc1 | inactive |
| CCCCCCCC(=O)OCC(O)CO (stereo not drawn) | inactive |
| OCCCc1ccccc1 | inactive |
| CN/C(=C\[N+](=O)[O-])NCCSCc1ccc(CN(C)C)o1 | inactive |
| CC1(C)O[C@@H]2[C@@H](CO[C@@]3(COS(N)(=O)=O)OC(C)(C)O[C@@H]23)O1 | inactive |
| NC(=O)OCC(COC(N)=O)c1ccccc1 | inactive |
| C=C(C)OC(C)=O | inactive |
| O=C1CCCCCN1 | inactive |
| Cn1cnc2c1c(=O)[nH]c(=O)n2C | inactive |
| Cc1cccc2ccccc12 | inactive |
| CC(C)Cc1ccc(C(C)C(=O)O)cc1 (stereo not drawn) | inactive |
| CN(C)C=O | inactive |
| CC(=O)Oc1ccccc1C(=O)O | inactive |
| CCN(CC)CCOC(=O)c1ccc(N)cc1 | inactive |
